Assay outcomes: PubChem, National Center for Advancing Translational Sciences (NCATS)
CtBP-E1A blk: CtBP/E1A binding inhibition. AlphaScreen GST-E1A/His-CtBP binding, 1536-well; active compounds read low. activity change, % (concentration not given with the values). 340,000 compounds, 0.49% hits; in the data active = activity change below about -65%; inconclusive = mostly about -30% to -63%; note: % is set by controls: 0 for no effect and ±100 for the full control effect
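AlphaScreen with 125 nM GST-E1A and 125 nM His-CtBP (5X stocks) in Tris pH 8.0, 300 mM NaCl, BSA, Tween 20, TCEP. Compounds preincubated 2 h at 37 deg C, then glutathione donor/nickel acceptor beads added for 1 h at 37 deg C in dark.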
TDP1 block: inhibitors of human tyrosyl-DNA phosphodiesterase TDP1 | AID 485290 | Potency, µM (highest dose often 130 µM), inactives show top-dose activity change, negative = inhibition, most hits filed as inhibitors | Q9NUW8 | recombinant TDP1, AlphaScreen DNA substrate cleavage | 350,000 compounds, 0.28% hits; note: potency is the fitted concentration of half-maximal effect; % is set by controls: 0 for no effect and ±100 for the full control effect; nearly all actives have a fitted effect of over 40% in size
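Recombinant human Tdp1 (E. coli-expressed, 1 nM final) preincubated with compounds 15 min at room temperature, then 5'-biotin/3'-phosphotyrosine-FITC DNA substrate (15 nM final) added for 5 min. AlphaScreen beads (10 ug/ml final) added 10 min; cleavage lowers signal.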
JMJD2A Tudor inh: blocks the human JMJD2A Tudor domain. O75164. AlphaScreen JMJD2A-Tudor / H3K4me3 peptide binding. Potency, µM (doses to about 114 µM), for the others: at the top dose activity change, negative = inhibition, usual class: inhibitors. 390,000 compounds, 4.4% hits. AID 504339; note: potency is the fitted concentration of half-maximal effect; % is set by controls: 0 for no effect and ±100 for the full control effect; nearly all actives have a fitted effect of over 50% in size
HP1b chromo inh: blocks HP1-beta chromodomain binding to methylated histone tails. Potency, µM (doses to about 114 µM), for inactives: top-dose activity change, negative = inhibition, most hits filed as inhibitors. 390,000 compounds, 0.56% hits. AlphaScreen HP1-beta / biotin-H3K9me3 peptide binding. AID 540317; note: potency is the fitted concentration of half-maximal effect; nearly all actives have a fitted effect of over 70% in size
Target sequence (P83916 whole entry, looked up): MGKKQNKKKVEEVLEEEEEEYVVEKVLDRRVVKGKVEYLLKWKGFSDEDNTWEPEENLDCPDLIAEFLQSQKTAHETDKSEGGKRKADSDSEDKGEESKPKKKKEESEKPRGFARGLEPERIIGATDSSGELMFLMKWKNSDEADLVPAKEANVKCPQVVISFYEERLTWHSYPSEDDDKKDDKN
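HP1-beta protein (50 nM final) preincubated 30 min at room temperature with biotinylated H3(1-18)K9me3 peptide (50 nM) in PBS pH 7.4, 0.01% Tween-20, then compound added for 30 min. AlphaScreen streptavidin donor/nickel chelate acceptor beads (10 ug/mL final), 30 min dark, luminescence read.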
BAZ2B block: BAZ2B (human) inhibition; AlphaScreen BAZ2B-H3K14Ac peptide displacement; 360,000 compounds, 4.4% hits; Potency, µM (doses to about 114 µM), for inactives: top-dose activity change, negative = inhibition, actives largely listed as inhibitors; note: potency is the fitted concentration of half-maximal effect; % is set by controls: 0 for no effect and ±100 for the full control effect; nearly all actives have a fitted effect of over 60% in size
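Protein-peptide AlphaScreen: BAZ2B 50 nM, b-H3K14Ac 50 nM, 1x PBS pH 7.4 + 0.01% Tween-20. Preincubation 30 min RT; cpd 30 min RT (top 110 uM); beads 20 min RT, light-protected.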
Six1-Eya2 inh: Six1/Eya2 interaction inhibition; AlphaScreen GST-Six1/His-Eya2 binding, biochemical; active compounds read low; AID 651725; Q15475+O00167; activity change, % (concentration not given with the values); 360,000 compounds, 0.56% hits; in the data active = activity change below about -65%; inconclusive = mostly about -30% to -63%; note: % is set by controls: 0 for no effect and ±100 for the full control effect
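GST-Six1 + His-Eya2 (5X stock: 250/500 nM); Tris pH 8.0, 300 mM NaCl, 0.05% BSA, 0.02% Tween 20; GSH donor/Ni acceptor beads; 1 h 37 °C dark; AlphaScreen readout.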
An asterisk follows results filed as active; ? = inconclusive; · = no result shown; [ ] = dose if it differs, or a comment. A selection: hits, their analogues and other compounds. The true share with any hit is near 5.3%. Unless noted, calls come from the whole dose curve; as a rule, active = well fitted inhibition curve with a large enough effect; inconclusive = small, poorly fitted or top-dose-only effect; inactive = no such curve, though single readings can be large or run the other way.

SMILES	CtBP-E1A blk	TDP1 block	JMJD2A Tudor inh	HP1b chromo inh	BAZ2B block	Six1-Eya2 inh
O=C(O)c1cc(-c2cc(C(=O)O)c3ccccc3n2)nc2ccccc12	·	·	·	·	3%	·
O=C(C[n+]1ccccc1)N/N=C/c1cccc(Cl)c1Cl	·	·	-14%	38%	-26%	-4
Cc1ccc2c(c1Br)/C(=N/N1C(=O)c3ccccc3C1=O)C(=O)N2	4	2%	-19%	35%	-10%	1
CC(=O)N1CCCc2cc(S(=O)(=O)N3CCN(c4ccc(F)cc4)CC3)ccc21	·	1%	-28%	13%[57 µM]	13%	·
Cc1cc(=O)oc2cc(OCC(=O)Nc3c(C)n(C)n(-c4ccccc4)c3=O)c(Cl)cc12	3	-7%	-3%	25%	79µM*	-3
COc1ccc(N2CCN(C(=O)c3cnc(N4CCOCC4)c4ccccc34)CC2)cc1	·	7%	-32%	-1%[57 µM]	?	·
CCCCOc1ccc(C(C)NC(=O)CN2C(=O)CSc3ccc(S(=O)(=O)N4CCOCC4)cc32)cc1 (stereo not drawn)	·	8%	-21%	-9%	-1%	·
CCCc1cc(=O)[nH]c(SCC(=O)N2CCN(c3ccccc3)CC2)n1	8	1%	-7%	28%	-19%	2
O=C(O)C1Nc2c(cccc2C(F)(F)F)C2C=CCC12 (stereo not drawn)	·	·	·	·	40µM*	·
Nc1cccc2[nH]c(C(F)(F)F)nc12	3	·	?	?	56µM*	-25
COc1ccc(-c2noc(CC(=O)Nc3ccc(Br)cc3C)n2)cc1	·	3%	-9%	38%	-27%	·
CCOC(=O)c1cccc(NC(=O)CCS(=O)(=O)c2ccc3c(c2)CC(=O)N3C)c1	·	5%	-26%	47%	-2%	·
CC(=O)c1ccc(NC(=O)CSc2nnc(Cc3cccn3C)n2-c2ccc(F)cc2)cc1	-7	5%	?	-8%	50µM*	-12
CCOc1ccc(NC(=O)c2ccc(F)cc2F)cc1	0	·	-7%	24%	·	0
O=C(Cc1ccc(NC(=O)N2CCCCc3ccccc32)cc1)Nc1ccccc1Br	·	2%	-18%	26%	-22%	·
CNC(=O)C1C(=S)NC(N)=C(C#N)C1c1ccccc1 (stereo not drawn)	-4	5%	25µM*	-19%	-11%	-11
CN1/C(=C\C=Nc2ccc3ccccc3c2)C(C)(C)c2ccccc21	·	2%	·	·	-35%	·
O=C(Nc1ccc(N2CCCC2)cc1)c1cc(Br)ccc1Cl	-11	·	?	5%	-34%	-17
Cc1ccc(OCc2nc(-c3ccccn3)n[nH]2)cc1	-98*	9%	20µM*	51%	4µM*	-92*
COc1ccc(CC(=O)N/N=C(\C)c2cccnc2)cc1	5	2%	-2%	52%	-8%	3
COC(=O)c1ccc(NC(=O)C(=O)NCCc2sc(-c3cccc(F)c3)nc2C)cc1	·	1%	-22%	17%[57 µM]	-2%	·
Cc1cc(=O)oc2cc(NC(=O)Cc3ccccc3)ccc12	9	-17%[0.0935 µM]	-25%	14%	-25%	0
CSc1ccc(C2Nc3cccc4cccc(c34)N2)cc1	·	·	18µM*	18µM*	50µM*	10
COc1ccc(N2CCN(c3ncnc4scc(-c5ccccc5)c34)CC2)cc1	?	·	25µM*	?	14µM*	?
COc1ccc(Br)cc1CN(C)CC(O)COc1ccc(Br)cc1 (stereo not drawn)	5	0%[0.0935 µM]	6%	119%	3%	-7
SMILES	CtBP-E1A blk	TDP1 block	JMJD2A Tudor inh	HP1b chromo inh	BAZ2B block	Six1-Eya2 inh
Fc1ccc2nc(Nc3ccccc3)sc2c1	-10	5%	-2%	17%	-2%	-13
Cc1csc(NC(=O)CNS(=O)(=O)c2cccs2)n1	-8	2%	8.9µM*	5%	-2%	3
CCC(=O)c1ccccc1OCCN1CCN(CC)CC1	·	-14%	14µM*	?	35µM*	18
OC(CNCCc1ccc(C(F)(F)F)cc1)COC(c1ccccc1)c1ccccc1 (stereo not drawn)	-7	·	13µM*	?	25µM*	-25
Cc1ccc(C)n1-c1ccc(C(=O)NN)cc1	7	4%	50µM*	11%	8%	-17
COc1ccc(Cl)cc1NS(=O)(=O)c1cc(-c2cc(C)no2)ccc1C	·	0%	-4%	54%	1%	·
COc1ccc(-n2c(-c3ccc(C(C)(C)C)cc3)n[nH]c2=S)c(OC)c1	-8	·	·	·	·	-12
CN1CCN(C(c2cccnc2)c2ccc3cccnc3c2O)CC1 (stereo not drawn)	-81*	-4%	?	?	10µM*	-90*
COC(=O)C1=C(NC(=O)c2ccccc2C)CCS1	-8	10%	79µM*	2%	-4%	-16
CCOc1cc(/C=N/Nc2ccc(S(=O)(=O)Nc3ccccc3C(=O)O)cc2[N+](=O)[O-])cc(Cl)c1O	-20	·	·	·	·	?
COc1ccc(C)cc1NC(=O)C(NC(=O)c1cc(OC)c(OC)c(OC)c1)C(C)C (stereo not drawn)	-15	3%	40µM*	?	·	10
O=C(CCS(=O)(=O)c1ccc(Br)cc1)NCCc1ccccc1	2	·	40µM*	?	?	-13
Cc1ccc(C)c(N2CCN(C(=O)c3cc(S(=O)(=O)N4CCCCCC4)cn3C)CC2)c1	·	4%	?	-3%[57 µM]	?	·
Cc1[nH]c2ccccc2c1C(O)c1ccncc1 (stereo not drawn)	2	4%	-10%	54%	-5%	-4
CCOC(=O)c1cc(-c2ccc(OC)cc2)nn1-c1ccccc1C(=O)O	7	7.9µM*	?	?	?	-14
CN(C)c1ccc(CNC(=O)Cc2ccc(NC(=O)N3CCCCc4ccccc43)cc2)cc1	·	10%	50µM*	-12%	45µM*	·
COc1cc(C(CCN2CCCC(C)C2)c2c(OC)cc(OC)c3c(C)cc(=O)oc23)cc(OC)c1OC (stereo not drawn)	·	5%	-19%	?	·	·
COc1ccccc1OCCCSc1nc(-c2ccc(C(C)(C)C)cc2)nc2cc(=O)[nH]n12	·	5%	50µM*	2.2µM*	?	·
